Experimental data as given in PubChem BioAssay AID1347426 (Functional Genomics Laboratory (NCATS/FGL), 2020).
The campaign covered roughly 31,000 sequences. About 1,400 (4.5%) were called active. The full list was thinned out, with actives kept by preference. Unmarked numbers belong to inactive results.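 Rule for the calls: active = median seed-adjusted z-score above 1 or below -1; inactive = the rest.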

experiment: Novel Modifiers of Survival Motor Neuron (SMN) Protein: Gene Identification via Genome-wide siRNA Screen; details: HEK293T SMN2-luciferase reporter, siRNA knockdown, 72 h; actives lie on both sides;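 note: luminescence tracks full-length SMN protein made from the SMN2 reporter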
Source text: Spinal muscular atrophy (SMA) is the most common neuromuscular autosomal recessive disorder and one of the leading genetic causes of infant death. SMA results from mutations inducing loss of function or deletion in the survival of motor neuron-1 gene (SMN1), leading to deficiency of the survival motor neuron (SMN) protein. Although a second nearly identical gene, SMN2, is retained in humans, its expression primarily produces an aberrantly spliced isoform that is largely unstable and quickly degraded. We performed a genome-wide RNAi screen using a cell-based reporter assay to identify genes and pathways that modulate SMN protein stability. The screen identified over 200 genes that led to the greatest increase or decrease in luciferase expression.
Using HEK293T cells stably expressing a luciferase reporter that combines the promoter and splicing based cassettes in tandem with the major portion of the native SMN2 cDNA with luciferase, we performed a genome-wide RNAi screen to identify modulators of SMN protein levels. Luciferase is expressed when full-length SMN protein is generated with luminescence signal proportional to SMN protein levels. Our luciferase-based reporter assay was used to screen Ambion Silencer Select Human Druggable Genome siRNA library (10418 genes, 3 unique siRNAs per gene) using lipid-based reverse transfection.
Briefly, 1 pmol of each siRNA was spotted to a well of a 384-well plate (Corning, Corning, NY) and 20 microL of serum-free DMEM containing […] of Lipofectamine RNAiMax (Life Technologies, Carlsbad, CA) was then added to each well. Transfected cells were maintained at 37 degrees C in 5% CO2 for 72 hours, 20 microL of ONE-Glo Reagent (Promega) was added to wells for luciferase quantification. Raw luminescence reads were normalized to Ambion(R) Silencer(R) Negative Control #2 siRNA, then log10 transformed. A robust statistical measure of median absolute deviation (MAD) to standardize siRNA activities from each screen. Common Seed Analysis was used to help prioritize clean hits as opposed to those appearing to arise from seed based off-target effects. Candidate modulators were defined as the genes having a MAD score greater than 1.0 or less than -1.0.

Row | Sequence | median seed-adjusted z-score
1 | UGGACACCGUCACCAUGAATT against GPR78 | 0.607
2 | CAAUCAGCAGAGUUACAUUTT against CPEB3 | 0.086
3 | CAGUCCCAAUUUCCACUUUTT against PCDHB2 | 0
4 | CAGUAGCAGUGGAAUGGGATT against RBMX | 0.0941
5 | UAGCUUCGGUGAUCAAGAATT against ANXA9 | 0.055
6 | CAACAGCAAUUACACCGAUTT against TMPRSS13 | 0.0584
7 | GUAUCACUCUUAGAAUCCATT against GP1BA | 0.0803
8 | GGAAAUCUCGGAGAUCACATT against MLYCD | -0.154
9 | GCAUUGAGAUGUUCCACAATT against TUFM | 1.07 (active)
10 | CGCCCGCGAUUACUACCAUTT against HSPA12B | -0.141
11 | GCAAGACCGAAGUAAACUATT against GPX4 | -1.18 (active)
12 | GGGUGGAGGUGUACUAUGATT against LOXL2 | 0.177
13 | GUGUCGUCGUAGAAAGAGATT against WEE1 | -4.05 (active)
14 | UCACGUCACUACUUAAAAATT against ZNF644 | 0.389
15 | AGAUGUUCUGAGGCUGAUATT against OASL | 1.02 (active)
16 | CGAACUUCCUCAUCGGCAATT against PRLHR | 0
17 | CCAAAAGAAUAUCCGCUAATT against NLK | 0.256
18 | GCAUGACUAUGUCAAGAAATT against MCM3 | 0.339
19 | CCACCUUGCAGAAAACCGATT against ITPR3 | -1.28 (active)
20 | CAGUGAAACUGCACCUCUATT against TGM1 | -0.286
21 | GCGGAGAUCAGAUUAGUCATT against NCL | 1.33 (active)
22 | CAAUAGAUCAAGUUAUACATT against KPNA5 | -0.174
23 | GAAACUUUCAUUACGUAUATT against SNX7 | 0.146
24 | CCAGCAUGGUUACUACGAATT against TRAIP | -0.018
25 | GGAUUGCUUCUGACUCCGATT against ELK3 | -0.16
26 | GGCUAUGUGCGGGAGUAUATT against PI4KA | 0
27 | GGACUUACUAAAAGCUAAATT against CRKRS | -1.16 (active)
28 | CAUCAUCUAUGUAAGCCUATT against PRKD1 | -0.323
29 | CCUUCUCCGUGAUUGAGGATT against LGI4 | -0.239
30 | AGGAGACUCUUUGCUACAATT against MRGPRX1 | -0.188
